Bioassay records from PubChem BioAssay.
MazF activator: activators of E. coli MazEF toxin-antitoxin RNase, primary screen, biochemical, fluorescence, uHTS. Endoribonuclease toxin MazF (Escherichia coli (strain K12)), P0AE70. FAM/BHQ RNA-DNA oligo cleavage fluorescence, 5 h. activation, % at 20 µM. 350,000 tested, 0.32% active. AID 504720, 2011; in the data active means activation above about 50%
Target sequence (P0AE70 whole entry, looked up): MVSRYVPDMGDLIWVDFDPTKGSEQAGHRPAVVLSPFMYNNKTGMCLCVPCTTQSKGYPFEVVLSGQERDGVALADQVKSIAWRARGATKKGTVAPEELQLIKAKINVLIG
PfHsp40 yeast: rescue of yeast from PfHsp40 toxicity, primary screen, S. cerevisiae, ATP luminescence; S. cerevisiae expressing PfHsp40, growth rescue; growth rescue, % at 12.5 µM; 340,000 tested, 0.68% active; AID 504582, 2011; in the data active means growth rescue above about 28%, passing the limit was not always enough; inconclusive means no clear call, values can overlap the other calls;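 further: yeast W303a lacking pdr1 and pdr3 grown in galactose medium; growth measured after three days at 30 °C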
Autofluor counter: flagged as autofluorescent in microsphere protease counterscreen; fluorescence intensity (test concentration not listed); AID 624483; 360,000 tested, 3.1% active; compound autofluorescence counterscreen, microsphere flow cytometry; stronger effect = higher value; in the data active means fluorescence intensity above about 16000; inconclusive means no clear call, values can overlap the other calls
BoNT-A LC inh2: BoNT/A light chain protease inhibitors, primary screen, biochemical, flow cytometry, MLPCN library; inhibition, % at 10 µM; AID 588499, 2011; 360,000 tested, 0.17% active; multiplex microsphere protease substrate cleavage; Botulinum neurotoxin type A light chain protease (Clostridium botulinum A str. ATCC 3502); further: plate controls were buffer without enzyme for full effect and enzyme alone for no effect
BoNT F protease: BoNT/F light chain protease inhibitors, primary screen, biochemical, flow cytometry, MLPCN library. Multiplex microsphere protease cleavage assay. inhibition, % at 10 µM. 360,000 tested, 0.22% active. AID 588497, 2011; in the data active means inhibition above about 35%, passing the limit was not always enough; inconclusive means no clear call, values can overlap the other calls; further: plate controls were buffer without enzyme for full effect and enzyme alone for no effect
Anthrax LF prot: Bacillus anthracis LF protease inhibitors, primary screen, biochemical, multiplex microsphere, MLPCN library; inhibition, % at 10 µM; 360,000 tested, 0.12% active; AID 588501, 2011; multiplex microsphere protease cleavage assay; further: plate controls were buffer without enzyme for full effect and enzyme alone for no effect
* = called active by the depositor; ? = inconclusive; / = no result given. The list is not random: actives were taken first. Their share in the collection is about 4.3%. Unless noted, no stated cut-off is given here; in the data, active means inhibition above about 30%; inconclusive means no clear call, values can overlap the other calls; inactive means below that.

SMILES | MazF activator | PfHsp40 yeast | Autofluor counter | BoNT-A LC inh2 | BoNT F protease | Anthrax LF prot
Cc1ccc(NC(=O)C(C)N2C(=O)C3C4CC(C(Br)C4Br)C3C2=O)cc1 (stereo unspecified) | 5.5 | 2.1 | 22632* | -0.9 | -2.6 | -2.0
CCOc1ccc(-n2c(C)nc3cc(C(=O)NCC4CCCO4)ccc32)cc1 (stereo unspecified) | -12.8 | -0.4 | 4990 | 1.0 | 2.1 | 2.1
O=C1OC(c2ccccc2)=NC12CC2c1ccc(Cl)cc1 (stereo unspecified) | -10.1 | 255.5* | 1970 | 0.0 | -0.9 | -0.3
Cn1c(=O)c2[nH]c(COc3ccc(C(C)(C)C)cc3)nc2n(C)c1=O | -4.2 | 1.5 | 4196 | 0.4 | -8.0 | -2.3
Cn1c(=O)n(C)c2cc(S(=O)(=O)N3CCN(c4ccccc4)CC3)ccc21 | 0.9 | 0.6 | 4350 | 0.0 | 5.0 | -1.2
COc1ccc(CN(C)C(C)C(=O)Nc2ccc(S(=O)(=O)N3CCCCC3)cc2)cc1F (stereo unspecified) | -5.4 | 1.8 | 6553 | 1.3 | 5.3 | -6.5
Cc1sc2nc(CN(Cc3ccccc3)C(=O)NC3CCCCC3)[nH]c(=O)c2c1C | -9.0 | 3.2 | 4141 | 3.7 | 38.3* | 4.8
CC(C)=CCSc1nnc([C@@H](NC(=O)OC(C)(C)C)C(C)C)o1 | -3.9 | -0.3 | 22591* | ? | 0.3 | -1.6
CCN(CC)c1ccc(/C=C/[N+](=O)[O-])cc1 | 10.3 | 2.0 | 12328 | 65.9* | 16.8 | 35.1*
COCCn1c(SCC(=O)NCc2ccccc2)nc2ccccc21 | 1.5 | -1.0 | 3027 | 0.2 | -17.7 | 15.9
O=C1C=Cc2cccc3ccc(O)c1c23 | -8.3 | 10.5 | 3437 | 61.1* | 12.3 | 38.0*
CC1CC(C)(C)OC(C[N+]2(C)CCCCC2)O1 (stereo unspecified) | 4.6 | -1.5 | 3832 | 2.3 | ? | 8.1
Cc1cc(C)n2nc(SCC(=O)N(CCC#N)c3ccc(F)cc3)nc2n1 | -14.9 | -0.3 | 2695 | 0.3 | 5.3 | -5.8
CCOC(=O)N1CCN(C(=O)CN(c2cccc(C)c2)S(=O)(=O)c2ccc(C)cc2)CC1 | -0.7 | -0.1 | 5574 | 0.0 | -1.8 | -5.8
COc1cccc(-c2nc(CS(=O)CC(=O)NCCc3ccc(C)cc3)c(C)o2)c1 (stereo unspecified) | 6.2 | -1.0 | 4116 | 0.9 | 8.0 | -2.7
O=c1cc2c(nn1Cc1cccc(Cl)c1)-c1ccccc1CC2 | -4.0 | 46.5* | 3466 | 0.6 | -14.7 | -4.5
CCOC(=O)c1ccccc1NC(=O)COC(=O)C(CC)Oc1ccccc1 (stereo unspecified) | -5.4 | / | 3501 | 0.7 | 1.6 | 1.8
Cc1cc2nc(SCC(=O)Nc3nonc3C)c3c(c2cc1C)CCCC3 | 48.4 | -0.2 | 22694* | ? | 3.3 | -0.4
O=C(O)CCn1[nH]c(=O)c2ccccc2c1=O | -1.3 | -1.9 | 3527 | 0.0 | -5.3 | 5.2
COC(=O)C1=C(C)NC(=O)C1(NS(=O)(=O)c1ccc(NC(C)=O)cc1)C(F)(F)F (stereo unspecified) | 3.8 | 2.3 | 19985* | -1.8 | -3.9 | -2.1
C=COCCn1c(C)c(C(=O)OCC)c2cc(O)ccc21 | -5.5 | -0.5 | 21557* | ? | -0.5 | -1.6
O=C(Nc1ccc2c(c1)OCO2)N1CCN(c2ccccc2)CC1 | -13.6 | -1.4 | 2161 | -0.8 | -5.1 | -0.4
CNC(=S)NNC(=O)c1sccc1OCc1ccc(Cl)cc1Cl | 6.1 | -0.8 | 10979 | -1.7 | -7.1 | -7.5
CC(C)Oc1cccc(C(=O)C2CCCN(C(=O)CCc3cnn(C)c3)C2)c1 (stereo unspecified) | -2.4 | -0.7 | 4874 | -3.8 | -4.8 | 0.1
O=C(O)C(Nc1nc(C(F)(F)F)nc2ccccc12)c1ccccc1 (stereo unspecified) | 15.9 | -0.7 | 3843 | 1.7 | ? | 10.8
SMILES | MazF activator | PfHsp40 yeast | Autofluor counter | BoNT-A LC inh2 | BoNT F protease | Anthrax LF prot
COc1ccc(NC(=O)N2CCn3c2nc2ccccc23)cc1 | -8.7 | 0.7 | 19709* | 1.1 | 0.5 | -0.9
CN(CC(=O)NCC1CCCCC1)CC(=O)Nc1ccccc1Br | -5.1 | 2.6 | 4572 | 3.3 | 7.2 | -1.0
O=c1c2c3nc4ccccc4nc3n(/N=C/c3ccccn3)c2ncn1-c1ccccc1 | 2.8 | -1.5 | 3273 | -6.9 | ? | -2.4
Cn1c(=O)c(=O)n(C)c2cc(S(=O)(=O)N3CCCCCC3)ccc21 | 1.8 | -0.6 | 19386* | ? | -1.8 | -4.3
COc1ccc(C#Cc2c(-c3ccccc3)n(-c3ccccc3)c3ccc(CO)cc23)cc1 | -1.7 | 65.4* | 2867 | 0.7 | -0.3 | -7.6
CCCCn1nnc(NC(=O)CCC)n1 | -4.1 | -1.1 | 19212* | 2.5 | 1.4 | -3.7
Cc1ccc(Nc2nc(Cl)nc3ncn(C)c23)c(C)c1 | -5.1 | 0.2 | 2852 | -0.4 | 2.3 | -8.8
Cc1ccc(S(=O)(=O)CCSc2ccc(C(F)(F)F)cn2)cc1 | 5.6 | / | 4179 | -1.7 | 35.6* | ?
Cc1nn2c(-c3ccc(Cl)cc3)nnc2s1 | 2.5 | 1.1 | 23339* | -0.3 | -2.3 | -1.7
CCOC(=O)c1c(NC(=S)Nc2ccc(OCC)cc2)sc2c1CCN(C)C2 | -2.4 | -0.8 | 5339 | 6.0 | -3.0 | 5.6
CCOc1ccc(NC(=O)CSc2nnc(-c3ccccc3)n2N)cc1 | -5.4 | -2.3 | 2768 | -0.4 | -0.2 | -0.2
Cc1ccc(S(=O)(=O)N(CC(=O)NCc2ccncc2)Cc2ccc(F)cc2)cc1 | 4.3 | -0.3 | 3947 | -1.3 | 5.6 | -0.1
CCCc1nn2c(=O)cc(COc3ccc(NC(=O)c4ccco4)cc3)nc2s1 | 6.9 | 1.4 | 4983 | 2.1 | 6.8 | -2.0
COc1ccc(OC)c(Nc2nc(-c3cccc([N+](=O)[O-])c3)nc3ccccc23)c1 | -1.0 | 0.5 | 25968* | -3.7 | -8.1 | -2.7
CCCCOC(=O)CSc1n[nH]c(=O)[nH]c1=O | 5.4 | -1.5 | 23897* | -0.4 | -1.5 | 1.2
COc1ccccc1-c1ccc(=O)n(CC(=O)NC(C)(C)C)n1 | 6.6 | -1.5 | 16772* | ? | -5.6 | -0.6
Cc1noc(C)c1C(=O)Nc1sc2c(c1C(N)=O)CCCCC2 | -15.0 | 2.2 | 22480* | -0.5 | -2.5 | -1.8
Cc1cc(C)nc(-n2nc(C)cc2NC(=O)c2ccc(S(=O)(=O)N3CCOCC3)cc2)n1 | 4.0 | / | / | / | / | /
O=C(CCCn1c(SCC(=O)c2ccc(Cl)cc2)nc2ccccc2c1=O)NCc1ccco1 | -20.5 | 0.2 | / | / | / | /
CCc1ccc(CCC(=O)Nc2nnc(CC)s2)o1 | -11.6 | 0.0 | 16177* | -0.1 | 1.6 | -1.5
